Marburg entry: Marburg virus entry inhibition; Marburg virus pseudotype entry/binding inhibition, cell-based; Potency, µM (series often up to 49.2 µM), hits mostly inhibitors; 18,000 compounds, 6.5% hits; AID 720532
Lassa entry: blocks Lassa virus binding or cell entry; 18,000 compounds, 4.1% hits; AID 720533; Lassa virus pseudotyped entry inhibition, cell-based qHTS; Potency, µM (series often up to 49.2 µM), actives largely listed as inhibitors
Each line names hits and unclear results; the compound was inactive in the other large screens; ! = a repeat was not active. In the library only some 8% were active in any assay of this set; here they are far more common. Calls follow the shape of the full dose curve; tested in HEK293 cells.

CN1C=CC(=O)[C@@H](O)[C@@H]1c1ccccc1Br	none
COC(=O)C1=C(C)N(Cc2ccccc2)C(=NCC(C)C)NC1c1ccc(Br)cc1 (configuration not stated)	none
Cn1ccc2c(-c3ccccc3Cl)cc3c(c21)C1CCC3C1 (configuration not stated)	none
CCC(=O)O[C@H]1CC[C@H]2[C@@H]3CCc4cc(O)ccc4[C@H]3CC[C@]12C	Lassa entry inconclusive
COC(=O)C1=C(C)NC(C)=C([N+](=O)[O-])C1c1ccccc1C(F)(F)F (configuration not stated)	none
CC(C)C[C@H]1COc2c(Cl)cccc2S(=O)(=O)N1Cc1ccc(F)cc1	none
O=C(O)Cc1ccc(CCNS(=O)(=O)c2ccc(Cl)cc2)cc1	none
O=C1Nc2cccc(Br)c2[C@@]12O[C@H](COc1ccccc1)CC1=CCC[C@H]12	none
O=C1/C(=C\c2ccccc2)C[C@@]2(O)[C@H]3Cc4ccc(O)c5c4[C@@]2(CCN3CC2CC2)[C@@H]1O5	Marburg entry 11µM, Lassa entry 3.5µM
N#Cc1ccc2c(c1)C[C@]1(CCCCN3C(=O)c4ccccc4C3=O)Oc3c(c(=O)oc4ccccc34)[C@H]2O1	Marburg entry inconclusive
CN1CC[C@]2(C)c3cc(O)ccc3N(C)[C@@H]12	Marburg entry 11µM
CCC1(C2CCN(Cc3ccccc3Cl)CC2)NC(=O)N(CC2COc3ccccc3O2)C1=O (configuration not stated)	Marburg entry inconclusive
COC(=O)C1=C(C)N(Cc2ccccc2)C(=NCc2ccc3c(c2)OCO3)NC1CCc1ccccc1 (configuration not stated)	none (no result: Lassa entry)
O=C(O)P(=O)(O)O	none
CCCCCCOc1ccc(C(=N)N(CCCC)CCCC)c2ccccc12	Marburg entry 13µM, Lassa entry 13µM
CCCCCCCCCCCCC[N+](C)(C)Cc1ccccc1	Marburg entry 8.9µM, Lassa entry 18µM
C=CCOC(=O)N[C@H](C(C(=O)OC)=C(C)NCc1ccccc1)c1cccc(OC)c1	none
Cc1c(C(=O)NCCc2ccccn2)cnn1-c1nccc(-c2cccs2)n1	none
CC(=O)OC[C@H]1O[C@H](C#Cc2ccc(C)cc2C)C=C[C@H]1OC(C)=O	Lassa entry inconclusive
CC(=O)OC[C@H]1O[C@H](C#CC(C)(C)C)C=C[C@H]1OC(C)=O	none
CCOC(=O)CN1C(=O)NC(CCc2ccccc2)C(C(=O)OC)=C1C (configuration not stated)	none (no result: Lassa entry)
O=C1CC[C@]2(O)[C@H]3Cc4ccc(O)c5c4[C@@]2(CCN3CC2CC2)[C@@H]1O5	none
CCC(=O)O[C@@](Cc1ccccc1)(c1ccccc1)[C@@H](C)CN(C)C	none
COC(=O)C1=C(C)NC(C)=C(C(=O)OCCSc2ccccc2)C1C (configuration not stated)	Marburg entry inconclusive, Lassa entry 13µM
CCCN1CCC=C(c2ccc(Nc3nc(Nc4ccccc4C(N)=O)c4cc[nH]c4n3)c(C)c2)C1	Marburg entry inconclusive
O=C(Cn1cc(COc2ccc(-c3ccc(Br)cc3)cc2)nn1)c1ccc(O)cc1	none (no result: Lassa entry)
Clc1ccc2c(c1)CCc1cccnc1C2=C1CCNCC1	Marburg entry 10µM, Lassa entry 25µM
COC(=O)CC=C[C@@H](C)[C@@H](C=NO[C@@H](C)c1cn([C@H](CO)Cc2ccccc2)nn1)NS(=O)(=O)c1ccc(C)cc1	none (no result: Lassa entry)
CNCCC=C1c2ccccc2C=Cc2ccccc21	Marburg entry 5µM, Lassa entry inconclusive
C[C@H]1[C@@H]2O[C@H]2CCO[C@H]1c1cccc(Br)c1	none
NC(=O)c1ccc([N+](=O)[O-])cc1Cl	none
CC(CCN1CCc2nc(-c3ccccc3)c(-c3ccccc3)cc2C1)=NOC[C@@H](O)COCc1ccco1	none
CC(C)COC[C@H](CN(Cc1ccccc1)c1ccccc1)N1CCCC1	Marburg entry 6.3µM
CC(CCN1CCCc2nc(C)c(C)cc21)=NOC[C@@H](O)COCc1ccco1	Marburg entry inconclusive
COc1ccc(CN2CCC3(CCC(CNC(=O)C4CCCO4)O3)CC2)c(C)c1C (configuration not stated)	Marburg entry 1.3µM
Cc1cccc(CNc2ncnc3ccc(-c4ccc5c(c4)OCO5)cc23)c1	none
CC(C)C1C(=O)N(Cc2cn(CC3CCCCC3)nn2)CCS(=O)(=O)N1Cc1ccc(-c2ccc(F)nc2)cc1 (configuration not stated)	Marburg entry inconclusive, Lassa entry 20µM
CC(CCC(=O)OC[C@H]1O[C@H](C#Cc2ccccc2)C=C[C@H]1Oc1ccc(C)cc1)=NO[C@@H](C)CN1CCCCc2nc(C)c(C)cc21	none
NCCNS(=O)(=O)c1ccc(Cl)c2ccncc12	none
CC(=O)Oc1cccc(O)c1	none
CN1C[C@H](C(=O)N[C@]2(C)O[C@]3(O)[C@H]4CCCN4C(=O)[C@H](Cc4ccccc4)N3C2=O)C[C@H]2c3cccc4[nH]cc(c34)C[C@@H]21	Marburg entry inconclusive
CC[C@@]1(O)C(=O)OCc2c1cc1n(c2=O)Cc2cc3ccccc3nc2-1	Marburg entry 2.2µM, Lassa entry inconclusive
CO[C@H]1C[C@H](O[C@H]2[C@H](C)O[C@@H](O[C@@H]3/C(C)=C/C[C@@H]4C[C@@H](C[C@]5(C=C[C@H](C)[C@@H](C6CCCCC6)O5)O4)OC(=O)[C@@H]4C=C(C)[C@@H](O)[C@H]5OC/C(=C\C=C\[C@@H]3C)[C@]54O)C[C@@H]2OC)O[C@@H](C)[C@@H]1O	Marburg entry 8.91µM, Lassa entry 10µM
C=CC1CC(C=C)OP(=O)(OC[C@H](C)[C@@H](O[Si](C)(C)C(C)(C)C)[C@@H](C)C=C)O1 (some centres not stated)	none
CC=Cc1cc2ccccc2c2c(C(=O)OC)c(C(=O)OC)c(C(=O)OC)n12	Marburg entry inconclusive

Source: PubChem
